LDHA block – inhibitors of human lactate dehydrogenase A; activity change, % (values are at about 110 or 230 µM); purified LDHA, NADH/diaphorase-resazurin fluorescence; hits give low values; hit rate 0.15% among 480,000; P00338; in the data active means activity change below about -30%; inconclusive means mostly about -25% to -30%
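Resorufin fluorescence (ex540/em590), read at 0 and 20 min after diaphorase/resazurin addition, reports the NADH left after a 5 min room-temperature reaction of 2 nM human LDH5 with 0.06 mM NADH and 0.2 mM pyruvate.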
D3 antag – antagonists of human D3 dopamine receptor | hit rate 2.5% among 360,000 | D3R cells, DiscoveRx beta-arrestin luminescence, antagonist mode; hits give low values | P35462 | max response, negative = inhibition, %; in the data active means max response below about -50%; inconclusive means no clear call, values can overlap the other calls
Target sequence (P35462 whole entry, looked up): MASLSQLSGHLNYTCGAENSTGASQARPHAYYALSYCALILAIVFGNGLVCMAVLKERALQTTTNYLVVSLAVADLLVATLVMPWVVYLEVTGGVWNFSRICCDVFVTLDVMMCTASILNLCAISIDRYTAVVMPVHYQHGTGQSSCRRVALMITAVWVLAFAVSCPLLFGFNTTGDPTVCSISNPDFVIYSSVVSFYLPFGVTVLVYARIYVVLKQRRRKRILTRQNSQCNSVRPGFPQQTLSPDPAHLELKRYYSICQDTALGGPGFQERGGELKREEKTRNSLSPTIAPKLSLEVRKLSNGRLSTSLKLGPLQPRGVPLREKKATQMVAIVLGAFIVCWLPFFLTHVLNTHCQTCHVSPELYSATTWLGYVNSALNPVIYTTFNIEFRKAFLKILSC
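Cells expressing the human receptor were seeded at 1500 cells/well, incubated overnight at 37 degrees C in 5% CO2, then exposed to library compounds with dopamine controls for 90 minutes at 37 degrees C before luminescent detection.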
PI4K2A block – PI4K2A (human) kinase inhibition; Q9BTU6; purified PI4K2A, ADP-Glo luminescence, 1 h; hits give low values; activity change, negative = inhibition, % at 76.9 µM; hit rate 0.13% among 420,000; AID 1346378; in the data active means activity change below about -50%; inconclusive means mostly about -30% to -49%
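ADP-Glo luminescence measured ADP generated by PI4K2A enzyme (4 ug/mL before mixing) with 1.2 mM PI substrate (pre-mix) and 300 microM ATP (pre-mix). Tris pH7.5 buffer with MgCl2, Triton X-100; 1 h reaction at ambient temperature.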
DRD3 agonist – activates the human D3 dopamine receptor. AID 652048. max activation, %. hit rate 0.58% among 410,000. D3R DiscoveRx beta-arrestin cells, luminescence, 90 min. P35462; in the data active means max activation above about 30%
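Cells at 1500/well, incubated overnight, then treated with pinned compounds (dopamine as control) for 90 min at 37 degrees C. DiscoveRx reagent added for 30 - 60 minutes at room temperature; luminescence read.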
PI5P4K alpha inh – inhibitors of human PI5P4K alpha | P48426 | PI5P4Kalpha enzyme, ADP-Glo luminescence, 60 min; hits give low values | max response, % | hit rate 1.2% among 330,000; active means max response of -50% or lower; inconclusive means between -30% and -50%; inactive means -30% or higher; further: value at the top dose of about 77 µM
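Luminescence from ADP-Glo served as readout of PI5P4Kalpha activity in a qHTS format. Reaction: enzyme, substrate, compound, ATP at 5 microM final, 60 min at RT.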
A number is an active result; n = inactive; u = inconclusive; x = no result given. Sampled rows, rich in hits. Any-hit rate of the full collection: about 3.3%.

SMILES	LDHA block	D3 antag	PI4K2A block	DRD3 agonist	PI5P4K alpha inh
Cc1ccc(/C=N/N2C(=S)SC(C)(C)C2N(O)C(=O)Nc2ccc([N+](=O)[O-])cc2)cc1 (configuration not stated)	n	-58	n	n	n
CC(C)Cn1c(/C=N/Nc2nc3ccccc3[nH]2)nc2ccccc21	n	-71	n	n	n
COc1cc(/C=C/c2ccc3cccc([N+](=O)[O-])c3n2)ccc1O	n	x	x	x	x
CCOC(=O)C1=C(O)/C(=C\c2ccc(CNS(=O)(=O)c3ccc(Br)cc3)o2)N=C1C	n	n	n	n	-58
O=S(=O)(/C=C/C=C/S(=O)(=O)c1ccccc1)c1ccccc1	n	-101	n	n	n
CN1CCC(=C2c3ccccc3Sc3ccccc32)CC1	n	-108	n	n	n
CCCNC(=O)CCNC(=O)N1CCn2c1nc1ccccc12	n	x	x	x	x
O=c1c(C(c2c(O)nc3n(c2=O)CCS3)c2cccc3ccccc23)c(O)nc2n1CCS2	n	n	n	n	-76
Cc1ccc(NC(=O)CSc2nnc(-c3cccs3)n2-n2cccc2)cc1C	n	x	x	x	x
C[C@H]1C2CC(OC(=O)Nc3ccccc3C(F)(F)F)C(C2)[C@H]2CCCCN21 (some centres not stated)	x	x	n	x	x
COc1ccccc1/C=C\C=N\n1c(-c2ccc(Cl)cc2)n[nH]c1=S	n	-50.9	n	n	n
COc1ccc(/C=C2\CCCC3C2=NN(C(=O)c2scnc2C)C3c2ccc(OC)c(OC)c2)cc1OC (configuration not stated)	n	n	n	71.6	x
Nc1cccc2c1C(=O)N(CC(=O)NC13CC4CC(CC(C4)C1)C3)C2=O	n	n	n	n	n
CCCC(CCC)C(N)=O	x	x	x	58	x
CCN(CC)CCN(C(=O)c1ccc2c(c1)OCCO2)c1nc2c(Cl)cccc2s1	n	-62.7	n	n	n
O=C(NCCc1ccccc1)c1cc(-c2ccccc2)nc2ccccc12	n	x	x	x	x
COc1cccc(-c2sc3ccc(OC)cc3c2C#CCCO)c1	n	n	n	n	n
CCOc1ccc(NC(=O)COc2ccccc2)c2cccnc12	n	x	x	x	x
CC(C(=O)N1CCc2ccccc21)n1c(=O)c2c(ncn2C2CCCC2)n(Cc2ccccc2)c1=O (configuration not stated)	n	x	x	x	x
Cc1sc(-n2c(C)cc(/C=C3\SC(=S)NC3=O)c2C)c(C#N)c1C	n	-71	n	n	x
O=S(=O)(Nc1ccc(-c2nc3cccnc3s2)cc1)c1ccccc1F	n	n	n	n	n
CC1=C(C(=O)OCc2ccccc2)C(c2ccc([N+](=O)[O-])cc2)NC(=O)N1CCCC(=O)O (configuration not stated)	n	n	n	n	-68
COc1ccnc(CSC(N)=Nc2ccc(F)cc2)c1	n	-71	n	n	u
O=C(O)c1cc(F)c(Cl)cc1Cl	n	x	x	x	x
COC(C[C@H]1O[C@H]1[C@H](O)[C@H](C)OCc1ccccc1)OC	n	n	n	37.1	n
SMILES	LDHA block	D3 antag	PI4K2A block	DRD3 agonist	PI5P4K alpha inh
CC(C)C[C@@H](CNCC(=O)[C@H](CC(=O)O)NC(=O)c1[nH]cnc1C(=O)N[C@H](CN)CC(C)C)NC(=O)c1nc[nH]c1C(=O)N[C@@H](C)C(=O)O	n	-53	n	n	n
CSc1nc(SCCO)c2sc3nc(-c4ccco4)c4c(c3c2n1)CC(C)(C)OC4	n	n	n	n	x
CCN(CC)S(=O)(=O)c1ccc(C)c(N)c1	n	x	x	x	x
CCS(=O)(=O)NCCC(=O)O	n	x	x	x	x
CCN1CCc2nc(SCC(=O)Nc3ccc(OC)cc3)c(C#N)cc2C1	n	-70.1	n	n	n
COc1ccc(C[C@H]2CN3C(=NC[C@H]3Cc3ccccc3)N2CCNC(=O)c2ccc(C)c(Br)c2)cc1	n	n	n	n	n
Cn1cc(C(F)(F)F)nc1-c1ccc(OCC(O)CNCCOc2ccc(O)c(C(N)=O)c2)cc1 (configuration not stated)	n	n	n	101	n
CCOc1ccc2oc(C(=O)OCC(=O)NC3CC3)c(C)c2c1	n	n	n	n	n
COc1cc([N+](=O)[O-])cc(/C=N/NC(=O)c2ccc(NC(=O)c3ccc(C)cc3)cc2)c1O	n	n	n	n	-62
O=C(CCN1C(=O)/C(=C/c2ccc(Cl)cc2)SC1=S)Nc1cccc(C(=O)O)c1	n	n	n	n	n
Cc1cccc(C)c1-n1nnnc1C(c1cccc2ccccc12)N1CCN(C/C=C/c2ccccc2)CC1 (configuration not stated)	n	-107	n	n	n
S=C1SCN(Cc2ccccc2)CN1Cc1ccco1	n	n	n	n	-75.4
COC(=O)C(C)Sc1ccc2nnc(-c3ccc(F)cc3)n2n1 (configuration not stated)	n	n	n	n	x
C[C@H]1COC2=C1C(=O)C(=O)c1c2ccc2c1CCCC2(C)C	n	n	n	n	-52
